Active and inactive are the calls of the source. A call without a number means that no potency is given here. The call rests on the fitted dose curve.
Each molecule was assayed against Androgen receptor (Homo sapiens) (UniProt P10275) (assay: qHTS assay to identify small molecule agonists of the androgen receptor (AR) signaling pathway in the presence of an antagonist (AID 1259381; further: nearly all actives have a fitted effect of over 15% in size)). Conditions: MDA-kb2 MMTV-luciferase, AR agonist + nilutamide, 16 h; series mostly up to 92.4 µM.
Androgen receptor (Homo sapiens), sequence (P10275 whole entry, looked up): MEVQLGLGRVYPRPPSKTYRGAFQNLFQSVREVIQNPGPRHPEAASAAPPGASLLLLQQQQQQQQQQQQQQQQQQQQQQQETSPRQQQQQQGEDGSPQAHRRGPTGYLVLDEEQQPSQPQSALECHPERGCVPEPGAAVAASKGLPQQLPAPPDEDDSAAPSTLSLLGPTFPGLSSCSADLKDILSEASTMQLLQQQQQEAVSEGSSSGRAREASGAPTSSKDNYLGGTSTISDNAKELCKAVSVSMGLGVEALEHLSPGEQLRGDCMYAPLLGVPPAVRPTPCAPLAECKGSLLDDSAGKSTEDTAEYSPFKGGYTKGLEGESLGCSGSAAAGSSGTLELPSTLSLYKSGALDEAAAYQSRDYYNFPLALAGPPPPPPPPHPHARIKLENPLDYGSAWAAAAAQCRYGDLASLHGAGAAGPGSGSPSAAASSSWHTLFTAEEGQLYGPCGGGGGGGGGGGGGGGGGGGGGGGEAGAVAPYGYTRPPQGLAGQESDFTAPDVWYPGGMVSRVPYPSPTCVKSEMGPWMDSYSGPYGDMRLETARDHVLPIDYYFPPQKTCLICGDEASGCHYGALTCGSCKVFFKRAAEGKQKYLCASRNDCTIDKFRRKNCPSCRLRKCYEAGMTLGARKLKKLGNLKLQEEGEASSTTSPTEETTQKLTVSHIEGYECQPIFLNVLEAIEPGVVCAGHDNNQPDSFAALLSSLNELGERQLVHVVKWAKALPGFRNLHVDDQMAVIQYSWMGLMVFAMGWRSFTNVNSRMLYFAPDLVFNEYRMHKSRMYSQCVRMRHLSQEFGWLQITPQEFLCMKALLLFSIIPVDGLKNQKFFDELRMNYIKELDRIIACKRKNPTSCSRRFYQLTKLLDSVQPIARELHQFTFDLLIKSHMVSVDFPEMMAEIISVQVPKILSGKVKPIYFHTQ
Source text: National Center for Advancing Translational Sciences [NCATS] NIH Chemical Genomics Center [NCGC] U.S. Environmental Protection Agency [EPA] National Institutes of Environmental Health Sciences [NIEHS] National Toxicology Program [NTP] Assay overview: Androgen receptor (AR) is an important member of nuclear receptor family. Its signaling plays a critical role in AR-dependent prostate cancer and other androgen related diseases. Considerable attention has been given in the past decades to develop methods to study and screen for the environmental chemicals that have the potential to interfere with metabolic homeostasis, reproduction, developmental and behavioral functions. Therefore AR binding assay for screening against androgen agonists and antagonists can be used to identify potential endocrine disruptors. MDA-kb2 cells (from ATCC, deposited by Wilson et al.) are human breast carcinoma cells that were stably transfected with a luciferase reporter gene under control of the MMTV promoter that contains response elements for both androgen receptor (AR) and glucocorticoid receptor (GR). This particular screening for measuring luciferase reporter gene activity using MDA-kb2 cells against Tox21 10K library compounds is a confirmation study on agonist mode screening in the presence of AR-antagonist compound (Nilutamide) at 3.0uM final concentration.
Assay Protocol Summary: MDA-kb2 cells (cells cultured without CO2) were dispensed at 3,000 cells/well in 4uL of culture medium into white wall/solid-bottom 1536-well plates (Corning Life Sciences, Corning, NY) using a Multidrop Combi (Thermo Fisher Scientific Inc., Waltham, MA) dispenser. The assay plates were incubated at 37C and 0% CO2 for 5hr. One uL of 3.0uM (final concentration) Nilutamide or assay buffer was added using two separate tips of Flying Reagent Dispenser (FRD, Aurora Discovery, San Diego, CA). Then 23nL of compounds dissolved in DMSO at 15 concentrations and positive controls were transferred to the assay plates using a Pintool station (Wako, San Diego, CA). The assay plates were incubated at 37C and 0% CO2 for 16hr. For luciferase read, 4uL/well ONE-Glo reagent (Promega Corporation, Madison, WI) was added to each well of the assay plates using FRD. After 30min incubation at room temperature, the luminescence signal was measured using a ViewLux plate reader (PerkinElmer, Shelton, CT).
`O=C(O)Cc1ccc(Cl)cc1Cl` was tested, and the Potency was “inactive”. `O=C(O)CCSSCCC(=O)O` was tested, and the Potency was “inactive”. In the case of `CCCCCCCCCC(C)=O`, the Potency was “inactive”. In the case of `CCN(CC)CC(=O)Nc1c(C)cccc1C`, the Potency was “inactive”. With `CC(C)NCC(O)COc1cccc2[nH]ccc12` (stereo not given) the Potency was “inactive”. In the case of `NS(=O)(=O)c1cc2c(cc1Cl)CN(C1CCCCC1)C2=O`, the Potency was “inactive”. For `CC(C)(C)c1nnc(NS(=O)(=O)c2ccc(N)cc2)s1`, the Potency was “inactive”. With `Cc1cc(C(C)(C)C)c(O)c(C)c1CC1=NCCN1` the Potency was “inactive”. For `Oc1ccccc1-c1nnco1`, the Potency was “inactive”. With `CCC(CC)CO` the Potency was “inactive”. With `O=C(NCCc1c[nH]c2ccccc12)c1cccnc1` the Potency was “inactive”. `CC(C)NCC(O)COc1ccc(COCCOC(C)C)cc1` (stereo not given) was tested, and the Potency was “inactive”. With `Cc1ccc2ccc(Cl)cc2n1` the Potency was “inactive”. For `CC(C)c1ccc2cc(C(C)C)ccc2c1`, the Potency was “inactive”. In the case of `C=C(C)C1CCC(C)(O)CC1` (stereo not given), the Potency was “inactive”. With `C=COCCOCCOCCOC=C` the Potency was “inactive”. `CC(C)(C)OC(=O)c1ccc(O)cc1` was tested, and the Potency was “inactive”. For `O=C(Nc1ccc(Cl)c(Cl)c1)C1CC1`, the Potency was “inactive”. In the case of `CCCCOC(=O)c1ccccc1`, the Potency was “inactive”. For `CCCC/C=C/C=C\C=O`, the Potency was “inactive”. `O=C1c2ccccc2C(=O)N1CCl` was tested, and the Potency was “inactive”. With `CC(CC=O)CCCC(C)(C)O` (stereo not given) the Potency was “inactive”. `CC(CO)c1ccccc1` (stereo not given) was tested, and the Potency was “inactive”. `Cc1cccc(C)c1NC(=O)c1ccccc1C(=O)O` was tested, and the Potency was “inactive”. With `CC(=O)NCc1c(I)c(NC(C)=O)c(I)c(C(=O)O)c1I` the Potency was “inactive”. `C=CCCCCCCCCCCCC` was tested, and the Potency was “inactive”. For `CC(C(=O)O)c1ccc2c(c1)CC(=O)c1ccccc1S2` (stereo not given), the Potency was “inactive”. `COCCc1ccc(OCC2CO2)cc1` (stereo not given) was tested, and the Potency was “inactive”. With `COCCOCCOCCOCCO` the Potency was “inactive”. With `COc1cc2c(cc1OC)C(=O)CC2` the Potency was “inactive”. In the case of `CCN(C)C(=O)Oc1cccc([C@H](C)N(C)C)c1`, the Potency was “inactive”. `Nc1ccc(S(=O)(=O)Nc2ccc(Cl)nn2)cc1` was tested, and the Potency was “inactive”. `CC(C)(C)NC(N)=O` was tested, and the Potency was “inactive”. `O=C(O)c1cc(Cl)cc([N+](=O)[O-])c1Cl` was tested, and the Potency was “inactive”. `CCOC(=O)c1ncn2c1CN(C)C(=O)c1cc(F)ccc1-2` was tested, and the Potency was “inactive”. With `COc1ccc(OC)c(Cl)c1` the Potency was “inactive”. `COc1cc(NS(=O)(=O)c2ccc(N)cc2)nc(OC)n1` was tested, and the Potency was “inactive”. For `OCCC(F)(F)C(F)(F)C(F)(F)C(F)(F)C(F)(F)C(F)(F)C(F)(F)C(F)(F)F`, the Potency was “inactive”. With `Cc1[nH]cnc1-c1ccc(Cl)cc1` the Potency was “inactive”. `O=C(O)c1cc(Br)c(O)c(Br)c1` was tested, and the Potency was “inactive”.

From PubChem BioAssay (Tox21)
